Each structure is given as a SMILES string. Records with an inconclusive call do not appear. Entries that show only a call come without a potency. Active and inactive are the calls of the source. Calls follow the shape of the dose curve; as a rule, active = well fitted cell-killing curve with a large enough effect; inconclusive = small, poorly fitted or top-dose-only effect, or effect the other way; inactive = no such curve, though single readings can be large or run the other way.
Potency is read from the fitted curve at half-maximal effect.

A short description of the assay: Quantitative High-Throughput drug screen in 47 multiple myeloma cell lines against the NCATS MIPE library collection: LP1_DSMZ cell viability assay (AID 1918982). Also: nearly all actives have a fitted effect of over 35% in size. The following applies: LP1 myeloma viability, CellTiter-Glo ATP luminescence, 48 h; series mostly up to 45.8 µM. An excerpt:
PI: Beverly A. Mock Ph.D.
Laboratory of Cancer Biology and Genetics,
Center for Cancer Research, National Cancer Institute,
National Institute of Health, Bethesda, Maryland
Drug resistance and disease progression are common in multiple myeloma (MM) patients, underscoring the need for new therapeutic combinations. […] We hypothesized that effective combinations would reduce MYC expression and enhance p16 activity. […] These preclinical data identify potentially useful drug combinations for evaluation in drug-resistant MM and reveal potential mechanisms of combined drug sensitivity.
Described herein is the primary MIPE qHTS used to cherrypick compounds. Validated compounds were then further tested for potential synergistic activiy.
[1] Peat TJ, Gaikwad SM, Dubois W, Gyabaah-Kessie N, Zhang S, Gorjifard S, Phyo Z, Andres M, Hughitt VK, Simpson RM, Miller MA, Girvin AT, Taylor A, Williams D, D'Antonio N, Zhang Y, Rajagopalan A, Flietner E, Wilson K, Zhang X, Shinn P, Klumpp-Thomas C, McKnight C, Itkin Z, Chen L, Kazandijian D, Zhang J, Michalowski AM, Simmons JK, Keats J, Thomas CJ, Mock BA. Drug combinations identified by high-throughput screening promote cell cycle transition and upregulate Smad pathways in myeloma. Cancer Lett. 2023 Aug 1;568:216284. doi: 10.1016/j.canlet.2023.216284. Epub 2023 Jun 24. PMID: 37356470; PMCID: PMC10408729.
SEQUENCE No. (e.g., 1, 2, 3, etc.); […] (e.g., Cells, Incubation, Reagent, etc.); VALUE and DESCRIPTION.
1; Cells; 5 uL; white, solid bottom 1536-well Greiner assay plate.
2; Compounds; 23 nL; Kalypsis pin tool (Wako USA) equipped with a 1536-well pin head to transfer to the assay plates.
3; Incubation; 48 hours; 37C incubation.
4; Reagent;5uL; CellTiter Glo (Promega).
5; Detector; 425V; Luminescence; Viewlux PerkinElmer.
NOTES (numbers refer to Sequence numbers above)
1. The cell-based screening methods employed in this study were like those previously published. Briefly, the corresponding myeloma cell lines were screened in 1,536-well plates with 500 cells, 5-uL per well for inhibition of cell viability (assessed by measuring ATP levels with CellTiterGlo).
2. NCATS MIPE 4.0 library of approved and investigational drugs were added using the Kalypsis pin tool. Wells treated with DMSO only for 100% viability and media only for 0% viability were used as controls.
3. The assay plates were covered and incubated for 48 hours in a 37C, 5% CO2 incubator with controlled humidity.
4. After 48 hours, CellTilter-GloTM luminescent substrate mix (Promega) reagent was added to the assay plate and plates we incubated for 5 min at room temperature.
5. Signal was measured as median relative luminescence units on a ViewLux (PerkinElmer) multiplate reader.
[1] Heske CM, Davis MI, Baumgart JT, Wilson K, Gormally MV, Chen L, Zhang X, Ceribelli M, Duveau DY, Guha R, Ferrer M, Arnaldez FI, Ji J, Tran HL, Zhang Y, Mendoza A, Helman LJ, Thomas CJ. Matrix Screen Identifies Synergistic Combination of PARP Inhibitors and Nicotinamide Phosphoribosyltransferase (NAMPT) Inhibitors in Ewing Sarcoma. Clin Cancer Res. 2017 Dec 1;23(23):7301-7311. doi: 10.1158/1078-0432.CCR-17-1121. Epub 2017 Sep 12. PMID: 28899971; PMCID: PMC6636827.
Consider `N[C@@H](Cc1ccc(N(CCCl)CCCl)cc1)C(=O)O`, for which the Potency is 16.6 µM (active).
As for `CN(C)CCc1ccc(O)cc1`, the Potency entry is “inactive”.
Take `Cc1cc(SCc2sc(-c3ccc(C(F)(F)F)c(F)c3)nc2C)ccc1OCC(=O)O`: the Potency was 16.6 µM (active).
Take `O=C1CC[C@@]2(O)[C@H]3Cc4ccc(O)c5c4[C@@]2(CCN3CC2CC2)[C@H]1O5`: the Potency entry was “inactive”.
As to `Cc1sc2c(c1C)C(c1ccc(Cl)cc1)=N[C@@H](CC(=O)OC(C)(C)C)c1nnc(C)n1-2`, the Potency is 1.05 µM (active).
Next, `CC(C)CC(N(C)C)C1(c2ccc(Cl)cc2)CCC1` (configuration not stated): “inactive”; `C#CCN(C)[C@H](C)Cc1ccccc1`: “inactive”.
Next, `CC1=C2C[C@@H]3[C@@H](CC=C4C[C@@H](O)CC[C@@]43C)[C@@H]2CC[C@]12O[C@H]1C[C@H](C)CN[C@H]1[C@H]2C`: “inactive”; `O=C(O)C(=O)c1cn(Cc2ccccc2)c2ccc(-c3ccc(OC(F)(F)F)cc3)cc12`: “inactive”; `C=C(C)[C@H]1Cc2c(ccc3c2O[C@@H]2COc4cc(OC)c(OC)cc4[C@@H]2C3=O)O1`: 0.264 µM (active).
Turning to `Cc1cccc(C)c1NC(=O)CN1CCCC1=O`, the Potency result is “inactive”.
As for `COC1(CS(=O)c2ccccc2)CCN(CCc2c[nH]c3ccc(F)cc23)CC1` (configuration not stated), the Potency result was “inactive”.
For `CCCC(C)(COC(N)=O)COC(=O)NC(C)C` (configuration not stated), the Potency result was “inactive”.
As for `COc1ccc(C(=O)c2c(C)n(CCN3CCOCC3)c3ccccc23)cc1`, the Potency result is “inactive”.
Turning to `CNCC(O)c1ccc(O)cc1` (configuration not stated), the Potency entry was “inactive”.
As to `COc1ccc(C(CN(C)C)C2(O)CCCCC2)cc1` (configuration not stated), the Potency entry was “inactive”.
With `NCC1(CC(=O)O)CCCCC1`, the Potency entry is “inactive”.
Regarding `C[C@@H]1O[C@@H](O[C@H]2C[C@@H](O)[C@]3(CO)[C@H]4[C@H](O)C[C@]5(C)[C@@H](C6=CC(=O)OC6)CC[C@]5(O)[C@@H]4CC[C@]3(O)C2)[C@H](O)[C@H](O)[C@H]1O`, the Potency was 0.0166 µM (active).
`COC[C@@H](NC(C)=O)C(=O)NCc1ccccc1`: the Potency result was “inactive”.
Regarding `CN1CCN(C(=O)O[C@H]2c3nccnc3C(=O)N2c2ccc(Cl)cn2)CC1`, the Potency result was “inactive”.
Turning to `Fc1ccc(C(OCCN2CCN(CCCc3ccccc3)CC2)c2ccc(F)cc2)cc1`, the Potency is 18.7 µM (active).
With `Cn1cc(C2=C(c3cn(C4CCN(Cc5ccccn5)CC4)c4ccccc34)C(=O)NC2=O)c2ccccc21`, the Potency is 10.5 µM (active).
